Data on 6 targets can be found in the supplement of paper PMC10849652.

The full data set covers some 8,800 targets. This sample favours those with a hit. About 0.5% of all pairs of compound and target were hits. A number with no mark means an inactive call.

What all share (test): log2 fold change, soluble protein after heating vs DMSO (PISA); higher = thermal stabilisation; K562 lysate, 10 uM; active = over 0.2 and 3.5 SD of the protein, either way, in both replicates (recomputed)
Compound in one assay: Cc1cn(-c2cc(NC(=O)c3ccc(C)c(Nc4nccc(-c5cccnc5)n4)c3)cc(C(F)(F)F)c2)cn1 [nilotinib]
The procedure, abridged:
(§1)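 To prepare the extract, K562 pellets were dounce-homogenised in PBS pH 7.4 with 1 mM MgCl2, giving crude material at 1 mg/mL protein. This was treated with 10 μM compound for 30 min, then heated in aliquots for 3 min over 48°C-58°C before pooling and addition of NP-40 to 0.5% at 4°C. Centrifugation at 21,000xg for 90 min left soluble protein in the supernatant, which TMTpro 16plex LC-MS/MS quantified with equalised channel sums. Results are log-two fold changes in thermal stability compared with solvent controls, from duplicates.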

Compound in assay [1]: Cc1nc(Nc2n[nH]c3c2CN(C(=O)N[C@H](CN(C)C)c2ccccc2)C3(C)C)c2sccc2n1
The procedure, abridged:
as §1

Compound in a further assay: Cc1nc(Nc2ncc(C(=O)Nc3c(C)cccc3Cl)s2)cc(N2CCN(CCO)CC2)n1 [dasatinib]
The procedure, abridged: as §1

Compound in assay [2]: Cc1ncc(-c2ccnc(Nc3ccc(S(C)(=O)=O)cc3)n2)n1C(C)C
The procedure, abridged: as §1

Compound in assay [3]: Cn1cc(-c2ccc3c(c2)CCN3C(=O)Cc2cccc(C(F)(F)F)c2)c2c(N)ncnc21
In a few lines:
as §1

Compound in the next assay: Cn1cc(CNCC2CCN(c3ncc(C(=O)NO)cn3)CC2)c2ccccc21 [quisinostat]
In a few lines: as §1

Compound in another assay: Cn1cncc1[C@@](N)(c1ccc(Cl)cc1)c1ccc2c(c1)c(-c1cccc(Cl)c1)cc(=O)n2C [tipifarnib]
The procedure, abridged: as §1

Compound in assay [4]: NC(=O)Nc1cc(-c2cccc(F)c2)sc1C(=O)N[C@H]1CCCNC1
The procedure, abridged: as §1

Compound in assay [5]: NC(=O)c1cnc(N[C@@H]2CCCC[C@@H]2N)nc1Nc1cccc(-n2nccn2)c1
The procedure, abridged: as §1

Compound in assay [6]: NC1(c2ccc(-c3nc4ccn5c(=O)[nH]nc5c4cc3-c3ccccc3)cc2)CCC1
The procedure, abridged:
as §1

Chain of UniProt Q8IVT5 (Q8IVT5 whole entry, looked up): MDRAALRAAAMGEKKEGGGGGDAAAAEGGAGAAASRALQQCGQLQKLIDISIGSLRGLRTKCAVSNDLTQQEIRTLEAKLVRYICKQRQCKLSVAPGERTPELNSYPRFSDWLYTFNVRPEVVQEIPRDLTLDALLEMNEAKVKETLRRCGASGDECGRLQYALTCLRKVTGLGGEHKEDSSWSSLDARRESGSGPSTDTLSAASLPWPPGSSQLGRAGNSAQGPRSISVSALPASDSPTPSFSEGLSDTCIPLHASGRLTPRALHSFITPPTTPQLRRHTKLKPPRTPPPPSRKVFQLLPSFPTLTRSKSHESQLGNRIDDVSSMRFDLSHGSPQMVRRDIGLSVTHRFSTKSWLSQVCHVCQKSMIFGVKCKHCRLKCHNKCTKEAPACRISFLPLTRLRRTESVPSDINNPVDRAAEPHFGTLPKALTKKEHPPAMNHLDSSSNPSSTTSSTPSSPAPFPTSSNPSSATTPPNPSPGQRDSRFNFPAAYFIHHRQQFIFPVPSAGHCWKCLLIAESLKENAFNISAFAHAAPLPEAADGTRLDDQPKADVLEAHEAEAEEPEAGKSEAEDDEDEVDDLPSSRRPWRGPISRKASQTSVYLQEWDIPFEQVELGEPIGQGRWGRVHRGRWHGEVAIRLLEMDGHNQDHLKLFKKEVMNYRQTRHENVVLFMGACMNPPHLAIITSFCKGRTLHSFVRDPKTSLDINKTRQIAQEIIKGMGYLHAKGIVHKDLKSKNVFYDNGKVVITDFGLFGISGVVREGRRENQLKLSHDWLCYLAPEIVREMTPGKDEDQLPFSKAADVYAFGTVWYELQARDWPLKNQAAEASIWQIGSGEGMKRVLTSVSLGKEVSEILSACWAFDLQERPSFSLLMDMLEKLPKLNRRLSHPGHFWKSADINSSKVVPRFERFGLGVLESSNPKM
Chain of UniProt O94822 (O94822 whole entry, looked up): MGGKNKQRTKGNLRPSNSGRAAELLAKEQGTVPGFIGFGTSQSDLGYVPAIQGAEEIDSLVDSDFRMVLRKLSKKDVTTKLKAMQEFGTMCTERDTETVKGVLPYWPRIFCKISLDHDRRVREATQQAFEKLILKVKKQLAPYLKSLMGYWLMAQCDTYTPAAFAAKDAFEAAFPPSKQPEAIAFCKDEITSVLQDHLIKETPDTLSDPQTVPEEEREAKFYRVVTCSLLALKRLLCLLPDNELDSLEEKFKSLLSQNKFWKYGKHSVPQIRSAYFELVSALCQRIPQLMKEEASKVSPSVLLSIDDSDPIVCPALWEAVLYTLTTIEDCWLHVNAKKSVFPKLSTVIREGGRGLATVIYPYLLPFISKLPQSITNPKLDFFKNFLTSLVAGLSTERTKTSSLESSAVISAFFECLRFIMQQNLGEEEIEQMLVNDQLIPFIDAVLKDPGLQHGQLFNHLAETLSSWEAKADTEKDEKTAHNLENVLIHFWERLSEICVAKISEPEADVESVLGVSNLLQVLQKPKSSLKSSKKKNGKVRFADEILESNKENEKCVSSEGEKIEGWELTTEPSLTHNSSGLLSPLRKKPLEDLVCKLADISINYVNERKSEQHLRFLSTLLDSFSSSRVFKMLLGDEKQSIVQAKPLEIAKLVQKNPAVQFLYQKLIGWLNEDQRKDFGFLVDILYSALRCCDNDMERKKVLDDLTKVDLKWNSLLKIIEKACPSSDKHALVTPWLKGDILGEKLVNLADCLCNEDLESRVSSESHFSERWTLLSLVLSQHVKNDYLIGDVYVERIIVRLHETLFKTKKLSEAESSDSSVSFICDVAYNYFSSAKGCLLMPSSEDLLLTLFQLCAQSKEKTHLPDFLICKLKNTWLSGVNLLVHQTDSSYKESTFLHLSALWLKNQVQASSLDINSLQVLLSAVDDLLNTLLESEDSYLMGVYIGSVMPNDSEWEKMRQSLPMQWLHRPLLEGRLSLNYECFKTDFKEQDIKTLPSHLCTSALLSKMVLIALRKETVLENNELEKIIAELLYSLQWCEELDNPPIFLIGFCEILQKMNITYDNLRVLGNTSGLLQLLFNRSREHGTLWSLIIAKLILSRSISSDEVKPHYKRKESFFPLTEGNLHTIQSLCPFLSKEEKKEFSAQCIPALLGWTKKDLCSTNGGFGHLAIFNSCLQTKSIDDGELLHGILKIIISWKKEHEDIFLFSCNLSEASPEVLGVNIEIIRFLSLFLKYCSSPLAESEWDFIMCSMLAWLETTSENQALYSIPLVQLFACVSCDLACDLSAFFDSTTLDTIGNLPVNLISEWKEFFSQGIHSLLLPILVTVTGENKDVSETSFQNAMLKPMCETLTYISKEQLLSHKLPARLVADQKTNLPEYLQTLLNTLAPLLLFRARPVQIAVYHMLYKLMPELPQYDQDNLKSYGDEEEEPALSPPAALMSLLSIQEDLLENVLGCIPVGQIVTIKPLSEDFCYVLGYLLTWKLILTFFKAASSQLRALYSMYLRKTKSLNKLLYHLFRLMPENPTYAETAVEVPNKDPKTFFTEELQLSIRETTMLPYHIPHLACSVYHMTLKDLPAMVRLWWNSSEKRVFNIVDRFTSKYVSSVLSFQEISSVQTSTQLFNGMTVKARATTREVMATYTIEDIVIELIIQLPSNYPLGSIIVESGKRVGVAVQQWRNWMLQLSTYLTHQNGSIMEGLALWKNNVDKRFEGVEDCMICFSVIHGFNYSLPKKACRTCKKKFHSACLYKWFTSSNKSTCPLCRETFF
Chain of UniProt Q86V48 (Q86V48 whole entry, looked up): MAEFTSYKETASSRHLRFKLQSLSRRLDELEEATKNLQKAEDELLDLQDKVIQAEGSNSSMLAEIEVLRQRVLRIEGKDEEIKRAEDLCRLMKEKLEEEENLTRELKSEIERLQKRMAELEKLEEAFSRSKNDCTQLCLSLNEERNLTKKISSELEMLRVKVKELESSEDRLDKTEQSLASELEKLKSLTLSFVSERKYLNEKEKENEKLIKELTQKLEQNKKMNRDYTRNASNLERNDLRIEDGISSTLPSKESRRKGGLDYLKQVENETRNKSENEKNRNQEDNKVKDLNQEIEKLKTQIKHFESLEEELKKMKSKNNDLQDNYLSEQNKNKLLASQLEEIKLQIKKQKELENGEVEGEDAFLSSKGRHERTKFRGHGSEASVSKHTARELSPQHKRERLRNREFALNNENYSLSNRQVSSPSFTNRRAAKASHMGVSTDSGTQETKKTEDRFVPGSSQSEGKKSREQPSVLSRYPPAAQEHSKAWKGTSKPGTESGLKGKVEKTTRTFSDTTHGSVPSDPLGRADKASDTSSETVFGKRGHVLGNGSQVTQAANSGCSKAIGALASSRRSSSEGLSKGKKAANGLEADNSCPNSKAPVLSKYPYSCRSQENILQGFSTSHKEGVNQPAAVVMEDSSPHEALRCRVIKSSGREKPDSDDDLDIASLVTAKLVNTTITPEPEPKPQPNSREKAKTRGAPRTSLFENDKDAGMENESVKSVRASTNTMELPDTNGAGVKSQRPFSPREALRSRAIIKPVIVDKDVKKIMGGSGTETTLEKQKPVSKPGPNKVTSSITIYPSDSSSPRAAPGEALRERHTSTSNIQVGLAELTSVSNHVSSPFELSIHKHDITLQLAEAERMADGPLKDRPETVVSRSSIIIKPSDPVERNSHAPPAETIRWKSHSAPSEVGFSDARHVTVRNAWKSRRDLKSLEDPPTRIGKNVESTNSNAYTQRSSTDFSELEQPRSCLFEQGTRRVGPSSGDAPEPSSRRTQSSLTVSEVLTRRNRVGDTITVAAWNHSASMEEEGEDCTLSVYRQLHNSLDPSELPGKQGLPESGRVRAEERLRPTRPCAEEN
Chain of UniProt O00522 (O00522 whole entry, looked up): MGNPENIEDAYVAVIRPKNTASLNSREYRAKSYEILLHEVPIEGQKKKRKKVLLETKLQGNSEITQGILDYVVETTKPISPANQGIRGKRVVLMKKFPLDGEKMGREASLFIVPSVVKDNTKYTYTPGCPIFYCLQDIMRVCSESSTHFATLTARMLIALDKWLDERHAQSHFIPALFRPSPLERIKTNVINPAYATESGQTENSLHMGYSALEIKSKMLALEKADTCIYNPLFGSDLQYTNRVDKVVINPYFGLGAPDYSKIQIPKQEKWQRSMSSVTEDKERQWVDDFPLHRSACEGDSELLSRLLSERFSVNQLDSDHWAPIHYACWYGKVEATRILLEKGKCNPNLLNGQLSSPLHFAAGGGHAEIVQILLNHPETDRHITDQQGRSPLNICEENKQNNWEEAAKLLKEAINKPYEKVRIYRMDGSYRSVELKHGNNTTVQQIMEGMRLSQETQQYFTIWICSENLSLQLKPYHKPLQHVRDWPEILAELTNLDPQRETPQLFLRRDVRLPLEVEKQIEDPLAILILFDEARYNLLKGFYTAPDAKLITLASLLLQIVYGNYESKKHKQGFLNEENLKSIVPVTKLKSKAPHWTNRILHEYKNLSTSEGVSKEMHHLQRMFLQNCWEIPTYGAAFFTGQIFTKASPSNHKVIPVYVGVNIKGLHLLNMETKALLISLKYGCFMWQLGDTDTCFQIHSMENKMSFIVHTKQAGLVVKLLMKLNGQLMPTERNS
Chain of UniProt Q6ZWT7 (Q6ZWT7 whole entry, looked up): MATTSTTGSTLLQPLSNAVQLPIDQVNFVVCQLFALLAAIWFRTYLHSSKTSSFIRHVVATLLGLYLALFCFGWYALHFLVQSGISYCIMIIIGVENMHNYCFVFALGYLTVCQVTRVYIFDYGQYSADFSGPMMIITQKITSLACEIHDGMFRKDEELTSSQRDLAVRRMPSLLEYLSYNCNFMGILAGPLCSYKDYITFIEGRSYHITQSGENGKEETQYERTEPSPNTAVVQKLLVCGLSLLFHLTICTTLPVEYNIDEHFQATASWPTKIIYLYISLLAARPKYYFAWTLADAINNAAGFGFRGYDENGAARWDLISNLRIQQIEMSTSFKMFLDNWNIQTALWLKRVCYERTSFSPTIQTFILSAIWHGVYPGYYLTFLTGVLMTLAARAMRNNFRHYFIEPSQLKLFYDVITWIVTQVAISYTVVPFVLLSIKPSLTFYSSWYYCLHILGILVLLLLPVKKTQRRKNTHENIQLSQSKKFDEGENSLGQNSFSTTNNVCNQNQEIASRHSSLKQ

As to LTN1 isoform 3 (UniProt O94822), the log2 fold change is 0.006 with nilotinib; -0.007 in assay [1]; -0.086 with dasatinib; -0.009 in [2]; 0.014 in assay [3]; -0.023 with quisinostat. Moreover, the log2 fold change in the assay with tipifarnib is -0.002; in assay [4] it was 0.044; in assay [5], -0.016; in assay [6], -0.027.

In the case of KRIT1 (UniProt O00522), the log2 fold change with nilotinib was -0.011; in assay [1] it was -0.04; with dasatinib it was 0.027; in assay [2], 0.041; in [3], -0.048; with quisinostat it was -0.147. Moreover, the log2 fold change is -0.135 in the assay with tipifarnib, 0.09 in assay [4], 0.021 in [5] and -0.005 in assay [6].

For the target MBOAT2 (UniProt Q6ZWT7), the log2 fold change with nilotinib was -0.006; in [1] it was -0.095; with dasatinib it was -0.178; in assay [2], 0.024; in assay [3], -0.027; with quisinostat, -0.042. Also, the log2 fold change is 0.12 in the assay with tipifarnib, 0.011 in [4], 0.03 in assay [5] and -0.012 in assay [6].

For the target LUZP1 (UniProt Q86V48), the log2 fold change was 0.013 with nilotinib; -0.046 in assay [1]; -0.004 with dasatinib; -0.02 in assay [2]; 0.062 in assay [3]; -0.03 with quisinostat. For the same target, the log2 fold change with tipifarnib was -0.005; in assay [4], 0.109; in assay [5], 0.01; in [6], 0.027.

For the target MAP3K4 (UniProt Q9Y6R4), the log2 fold change with nilotinib is 0.003; in assay [1], 0.206; in the assay with dasatinib, 0.485 (active); in assay [2], 0.095; in assay [3], 0.132; with quisinostat, -0.078. Besides, the log2 fold change was -0.015 with tipifarnib, 0.203 in assay [4], 0.045 in [5] and -0.021 in [6].

For KSR1 (UniProt Q8IVT5), the log2 fold change with nilotinib is 0; in [1], -0.04; with dasatinib it was -0.106; in [2], 0.056; in assay [3], 0.057; with quisinostat it was -0.015. For the same target, the log2 fold change with tipifarnib was -0.116; in assay [4], 0.069; in assay [5], 0.051; in assay [6], 0.003.
